From PubChem BioAssay AID652115 (Broad Institute, 2013)
The whole screen tested about 330,000 compounds, of which about 3,800 (1.2%) were called active. This excerpt belongs to a sample that is enriched for actives. A number with no mark means an inactive call. Cut-off read from the data, not from the text of the source: active = inhibition above about 15%; inconclusive = no clear call, values can overlap the other calls; inactive = below that.

Molecular target: NAD-dependent protein deacylase sirtuin-5, mitochondrial (Homo sapiens) (UniProt Q9NXA8)
Sequence (Q9NXA8 whole entry, looked up): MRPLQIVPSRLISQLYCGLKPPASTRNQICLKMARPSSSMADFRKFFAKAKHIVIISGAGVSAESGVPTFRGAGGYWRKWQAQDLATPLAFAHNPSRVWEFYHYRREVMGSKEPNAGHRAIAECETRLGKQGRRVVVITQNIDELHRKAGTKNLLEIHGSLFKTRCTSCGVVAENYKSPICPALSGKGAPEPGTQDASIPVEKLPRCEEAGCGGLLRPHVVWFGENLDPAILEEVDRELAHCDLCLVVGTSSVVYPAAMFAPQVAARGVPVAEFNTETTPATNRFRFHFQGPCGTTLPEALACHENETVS
Experiment: SIRT5 desuccinylase inhibitors, primary screen, biochemical, fluorescence imaging, single point, set 5 (AID 652115)
Conditions: Purified SirT5, succinyl-peptide AMC, trypsin-coupled fluorescence; at 15 µM; hits give high values

SMILES	inhibition
C[C@@H]1CN([C@H](C)CO)S(=O)(=O)c2ccc(/C=C/c3ccccc3)cc2O[C@@H]1CN(C)Cc1ccccc1	23.2% (active)
C[C@H]1CN([C@@H](C)CO)S(=O)(=O)c2ccc(C#Cc3ccncc3)cc2O[C@@H]1CN(C)C(=O)Nc1ccc2c(c1)OCO2	4.3%
O=C(NCC1CC1)[C@@H]1[C@@H](CO)[C@@H]2Cn3c(ccc(-c4ccccc4)c3=O)[C@H]1N2C(=O)C1CC1	-28%
O=[N+]([O-])c1ccc(N2CCOCC2)cc1	-2.77%
CCOC(=O)[C@]12CCCC=C1N(CCC1=CCCCC1)C(=O)[C@H](CC(=O)N1CCN(C(=O)c3ccco3)CC1)C2	16.3% (active)
Cc1ccc(-c2cnc3c(c2)C(=O)N([C@H](C)CO)C[C@H](C)[C@@H](CN(C)C(=O)c2cccc(F)c2)O3)cc1	-11.3%
CCc1nnc(NS(=O)(=O)c2ccc(NC(=S)NC(=O)c3cccs3)cc2)s1	19.1% (active)
Cc1ccc2nc(CN(C)C(=O)[C@@H](Cc3ccccc3)NC(=O)[C@H]3O[C@@H](n4ccc(=O)[nH]c4=O)[C@H](O)[C@@H]3O)[nH]c2c1	0.009%
O=C(Nc1ccncc1)c1ccc(Cl)c([N+](=O)[O-])c1	31.2% (active)
COCCNC(=O)C[C@H]1C[C@H]2c3cc(NS(C)(=O)=O)ccc3O[C@H]2[C@H](CO)O1	-4.62%
CO[C@@H]1CN(C)C(=O)c2ccc(NS(=O)(=O)c3ccc(Cl)cc3)cc2OC[C@@H](C)N(C)C[C@H]1C	-8.92%
CN(C)CC(=O)N[C@H]1CC[C@H](CCNC(=O)Nc2ccc(F)cc2)O[C@H]1CO	-1.16%
C[C@@H]1CN([C@@H](C)CO)C(=O)c2cc(/C=C/c3ccccc3)cnc2O[C@@H]1CN(C)C(=O)CN(C)C	-20%
COC(=O)COc1cccc2c(=O)n(CC(=O)NCc3ccccc3)ccc12	-3.93%
COCC(=O)N1C[C@@H](C)[C@H](OC)CN(C)C(=O)c2cc(NC(=O)c3cc(C)on3)ccc2OC[C@@H]1C	-4.63%
C[C@@H](O)C#Cc1ccc2c(c1)O[C@@H](CN(C)Cc1cccnc1)[C@@H](C)CN([C@@H](C)CO)S2(=O)=O	-2.24%
CN(C)CC(=O)Nc1ccc2c(c1)[C@@H]1C[C@H](CC(=O)NCc3ccc(Cl)cc3)O[C@@H](CO)[C@@H]1O2	4.86%

SMILES	inhibition
COc1cccc(C(=O)Nc2nc3ccc(S(C)(=O)=O)cc3s2)c1	-3%
COCC#Cc1ccc2c(c1)O[C@H](CN(C)C(=O)CN(C)C)[C@@H](C)CN([C@H](C)CO)S2(=O)=O	1.54%
CCCNC(=O)N1[C@@H](C#N)[C@H](c2ccc(-c3ccc(C(=O)N(C)C)cc3)cc2)[C@@H]1CO	4.75%
N#Cc1ccc(-c2ccc([C@@H]3[C@H]4CNC[C@@H]3N4Cc3cc(F)ccc3F)cc2)cc1	-3.56%
COc1ccccc1S(=O)(=O)N(C)C[C@@H]1Oc2cc(C#CCC3CCCC3)ccc2S(=O)(=O)N([C@H](C)CO)C[C@H]1C	18.3% (active)
C[C@@H]1CN([C@H](C)CO)C(=O)c2cccc(NC(=O)CCCCCC(=O)Nc3ccccc3N)c2O[C@H]1CN(C)Cc1ccc(Oc2ccccc2)cc1	28.2% (active)
O=C(C[C@@H]1C=C[C@@H](NC(=O)C2CC2)[C@H](CO)O1)NCCCN1CCOCC1	4.53%
Cc1ccc(C)c(NC(=O)c2ccc3nccnc3c2)c1	0.033%
C[C@@H]1CN([C@@H](C)CO)C(=O)c2cccc(NC(=O)c3cnccn3)c2O[C@H]1CN(C)Cc1ccc(-c2ccccc2)cc1	-1.19%
Cc1ccccc1NC(=O)c1cnn(-c2ccccc2)c1NC(=O)c1ccco1	3.74%
C=C(C)COc1ccc(-c2nc(N)ncc2-c2ccccc2OC)c(O)c1	-0.166%
CC(C)(C)c1cc(C(=O)NN)n(Cc2ccc(Cl)cc2Cl)n1	1.67%
CN1CCN(C(=O)C[C@H]2CC[C@H]3[C@@H](COC[C@H](O)CN3C(=O)c3ccc(F)cc3)O2)CC1	1.19%
CN1C(=O)c2cc(NC(=O)NC3CCCC3)ccc2OC[C@@H]2O[C@@H](CC(=O)O)CC[C@H]21	-7.32%
CCS(=O)(=O)N1CC(=O)N2[C@H](CO)[C@@H](c3ccc(C#CC4CCCC4)cc3)[C@@H]2C1	-0.752%
O=C(C[C@@H]1C[C@H]2c3cc(NC(=O)C4CCC4)ccc3O[C@H]2[C@@H](CO)O1)NCc1ccc2c(c1)OCO2	5.03%
C[C@@H]1CN([C@H](C)CO)C(=O)c2cccc(NS(=O)(=O)c3ccc(F)cc3)c2O[C@@H]1CN(C)S(=O)(=O)c1ccccc1	3.68%
